Measurements reported in PubChem BioAssay.
Several values for one entry are separate records, joined by “and”; a condition that tells them apart may be missing. Equal entries are not always repeated. Activity calls are given as the source filed them. Rule as the data show it, unless noted: active = inhibition above about 80%; inactive = the rest.

What was measured:
[1] = HTB85 osteosarcoma cell growth inhibition, synergistic combos for chromothripsis tumors, BGB or cisplatin IC20 combos (AID 1671453); conditions: HTB85 osteosarcoma cells, drug combinations, single agent, at 5 µM, stronger effect = higher value;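 also: cells exposed for 96 hours before readout; 0% = vehicle DMSO and 100% = high DMSO killing control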
[2] = CRL2098 osteosarcoma cell growth inhibition, synergistic combos for chromothripsis tumors, BGB or cisplatin IC20 combos (AID 1671454); conditions: CRL2098 osteosarcoma cells, drug combinations, stronger effect = higher value;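 also: cells exposed for 96 h before readout; 0% = vehicle DMSO and 100% = killing by high DMSO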
[3] = HD-MB03 medulloblastoma cell growth inhibition, synergistic combos for chromothripsis tumors, BGB or cisplatin IC20 combos (AID 1671455; in the data active = inhibition above about 83%;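 also: 0% = vehicle DMSO and 100% = high DMSO as cytotoxic control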); conditions: HD-MB03 medulloblastoma cells, stronger effect = higher value
[4] = UWB1.289 ovarian carcinoma cell growth inhibition, synergistic combos for chromothripsis tumors, BGB or cisplatin combos (AID 1671456); conditions: UWB1.289 ovarian carcinoma cells, stronger effect = higher value;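 also: cells exposed to compound for four days; 0% = vehicle DMSO and 100% = killing by high DMSO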
[5] = LFS_MB_2R medulloblastoma cell growth inhibition, synergistic combos for chromothripsis tumors, cisplatin combos (AID 1671457); conditions: LFS_MB_2R medulloblastoma cells, stronger effect = higher value;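 also: cells exposed to compound for four days before readout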
[6] = MDA-MB-436 breast carcinoma cell growth inhibition, synergistic combos for chromothripsis tumors, BGB or cisplatin combos (AID 1671458; call rule not given here;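 also: cells exposed for 96 hours; 0% = vehicle DMSO and 100% = killing by high DMSO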); conditions: MDA-MB-436 breast carcinoma growth inhibition, drug combinations, stronger effect = higher value
[7] = UWB1.289_BRCA1 ovarian cancer growth, cell-based, BGB or cisplatin combinations (AID 1671459); conditions: UWB1.289 BRCA1 ovarian carcinoma, drug combinations, stronger effect = higher value
[8] = human astrocyte viability loss, single and combined drugs, cytotoxicity control for chromothriptic childhood tumor combination screen, cell-based, BGB or cisplatin IC20 combos (AID 1671460); conditions: Human astrocytes, drug combinations, stronger effect = higher value;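 also: cells exposed to compounds for 96 hours before viability readout; 0% = vehicle and 100% = killing control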
[9] = growth inhibition of BT084 medulloblastoma cells, cell-based, ICGC_MB145, cisplatin and BGB IC40 combos (AID 1671461); conditions: drug combinations, stronger effect = higher value;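 also: cells exposed to drugs for 96 hours; 0% = vehicle DMSO and 100% = high DMSO full killing control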
[10] = growth inhibition of RCMB18 medulloblastoma cells, cell-based, cisplatin and BGB IC40 combos (AID 1671462); conditions: stronger effect = higher value;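 also: cells exposed to compound for four days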
[11] = growth inhibition of CRL1545 osteosarcoma cells, cell-based, cisplatin and BGB IC20 combos (AID 1671464); conditions: stronger effect = higher value;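 also: cells exposed to compound for 96 hours before readout; 0% = vehicle DMSO and 100% = high DMSO killing control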
[12] = measured here: combination with cisplatin, at 0.5 µM

With COC1CCN(C(=O)c2cc(Cc3n[nH]c(=O)c4ccccc34)ccc2F)CC1 the inhibition [1] was 16.7% and 8.18%, the inhibition ([2]; at 0.5 µM) was -48.1% (inactive) and -65.8% (inactive) and the inhibition ([2]; measured here: combination with BGB at IC20, at 0.5 µM) was -70.3% and -24.2%. The inhibition ([2]; measured here: combination with cisplatin at IC20, at 0.5 µM) was -35.2% and -114%, the inhibition ([3]; at 0.5 µM) was -3.93% (inactive) and -2.04% (inactive) and the inhibition ([3]; measured here: combo with BGB at IC20, at 0.5 µM) was -9.33% and -8.78%. The inhibition ([3]; measured here: combo with cisplatin at IC20, at 0.5 µM) was 4.14% and 1.92%, the inhibition ([4]; at 0.5 µM) was -6.03% (inactive) and 1.25% (inactive) and the inhibition ([4]; measured here: inhibition with BGB combination, at 0.05 µM) was -33.1% and -12.4%. The inhibition ([4]; measured here: inhibition with cisplatin combination, at 0.05 µM) was -15.7% and -19.5%, the inhibition ([5]; at 0.5 µM) was -18.3% (inactive) and -16.9% (inactive) and the inhibition [5, 12] was -12.3% and -23.2%. The inhibition ([5]; measured here: combination with cisplatin, at 5 µM) was -8.19% and -16.7%, the inhibition ([6]; at 0.5 µM) was -6.48% (inactive) and 5.83% (inactive) and the inhibition ([6]; measured here: BGB combination, at 0.5 µM) was -20.6% and -13.1%. The inhibition ([6]; measured here: BGB combination, at 5 µM) was -22% and -12.5%, the inhibition ([6]; measured here: cisplatin combination, at 0.5 µM) was -7.18% and 13.4% and the inhibition ([6]; measured here: cisplatin combination, at 5 µM) was 19.7% and 25.3%. The inhibition ([7]; BGB combination, concentration series, at 5 µM) was -17.2% and 8.15%, the inhibition ([7]; at 0.5 µM) was -15.2% (inactive) and 1.82% (inactive) and the inhibition ([7]; cisplatin combination, concentration series, at 5 µM) was 1.96% and 12.2%. The inhibition ([8]; at 0.5 µM) was -2.67% (inactive) and 18.6% (inactive), the inhibition ([8]; measured here: combo with BGB IC20, at 0.5 µM) was -0.687% and 1.82% and the inhibition ([8]; measured here: combo with cisplatin IC20, at 0.5 µM) was -3.5% and 25%. The inhibition ([9]; at 0.5 µM) was -21.1% (inactive) and -16.8% (inactive), the inhibition ([9]; cisplatin combination, at 0.5 µM) was -20.5% and -64% and the inhibition ([9]; cisplatin combination, at 5 µM) was -29.9% and -19.1%. The inhibition ([9]; measured here: BGB IC40 combination 0.05 uM, at 0.05 µM) was -40% and -3%, the inhibition ([9]; single agent, at 5 µM) was -18% and 3.41% and the inhibition ([10]; at 0.5 µM) was -19.3% (inactive) and -19.5% (inactive). The inhibition ([10]; cisplatin combo, at 5 µM) was -5.98% and -18.2%, the inhibition ([10]; measured here: BGB IC40 combination, at 0.05 µM) was -15.8% and -4.12% and the inhibition [10, 12] was -25.7% and -45.6%. For the same molecule, the inhibition ([10]; single agent, at 5 µM) was -29.2% and -17.7%, the inhibition ([11]; at 0.5 µM) was 8.49% (inactive) and 7.34% (inactive) and the inhibition ([11]; measured here: with BGB IC20 combination, at 0.5 µM) was -9.33% and -2.37%. The inhibition ([11]; measured here: with cisplatin IC20 combination, at 0.5 µM) was 16.1% and 10.8%, the inhibition ([11]; single agent, at 0.05 µM) was 5.73% and -15.4% and the inhibition ([11]; single agent, at 5 µM) was 42.8% and 34.1%.
